{
  "source": "paper PMC11062922",
  "about": "(Nature Chemical Biology, 2023)",
  "set-up_in_all_cases": "species or system human, MV4-11 + K-562 + COLO205 + SK-N-BE2 + OVCAR-8",
  "key": {"[1]": {"system": "ABL1", "conditions": "read-out: apparent Kd, compound concentrations: 100 nM and 1000 nM (sheet 'Samples'), n = 1"}, "[2]": {"system": "NUAK2", "conditions": "read-out: apparent Kd, compound concentrations: 100 nM and 1000 nM (sheet 'Samples'), n = 1"}, "[3]": {"system": "PTK6", "conditions": "read-out: apparent Kd, compound concentrations: 100 nM and 1000 nM (sheet 'Samples'), n = 1"}, "[4]": {"system": "RPS6KA3", "conditions": "read-out: apparent Kd, compound concentrations: 100 nM and 1000 nM (sheet 'Samples'), n = 1"}, "[5]": {"system": "ULK3", "conditions": "read-out: apparent Kd, compound concentrations: 100 nM and 1000 nM (sheet 'Samples'), n = 1"}, "[6]": {"system": "YES1", "conditions": "read-out: apparent Kd, compound concentrations: 100 nM and 1000 nM (sheet 'Samples'), n = 1"}, "[7]": {"system": "EPHA2", "conditions": "read-out: apparent Kd, compound concentrations: 100 nM and 1000 nM (sheet 'Samples'), n = 1"}, "[8]": {"system": "PAK6", "conditions": "read-out: apparent Kd, compound concentrations: 100 nM and 1000 nM (sheet 'Samples'), n = 1"}, "[9]": {"system": "PRKG1", "conditions": "read-out: apparent Kd; compound concentrations: 100 nM and 1000 nM (sheet 'Samples'), CATDS: 9.7555331639362503E-2; n = 1"}, "[10]": {"system": "SRC", "conditions": "read-out: apparent Kd, compound concentrations: 100 nM and 1000 nM (sheet 'Samples'), n = 1"}, "[11]": {"system": "NLK", "conditions": "read-out: apparent Kd, compound concentrations: 100 nM and 1000 nM (sheet 'Samples'), n = 1"}, "[12]": {"system": "AKT3", "conditions": "read-out: apparent Kd; compound concentrations: 100 nM and 1000 nM (sheet 'Samples'), CATDS: 7.4016289423583202E-3; n = 1"}, "[13]": {"system": "NQO2", "conditions": "read-out: apparent Kd; compound concentrations: 100 nM and 1000 nM (sheet 'Samples'), CATDS: 3.2370847772948297E-2; n = 1"}},
  "note": "Like-named read-outs stand apart in the source and are kept apart here.",
  "data": [
    {"compound": "COc1ccc(Nc2ncc(C#N)c(Nc3ccccc3C(N)=O)n2)cc1N1CCN(C)CC1.Cl", "note": "[GSK1558669A]", "values": [
      {"measurement": "potency estimated from few doses", "setting": "[1]; CATDS: 1.2086196789939699E-2", "value": 112, "unit": "nM"},
      {"measurement": "potency estimated from few doses", "setting": "[2]; CATDS: 2.1181549202491899E-2", "value": 33.3, "unit": "nM"},
      {"measurement": "potency estimated from few doses", "setting": "[3]; CATDS: 1.8195014804837699E-2", "value": 44.6, "unit": "nM"},
      {"measurement": "potency estimated from few doses", "setting": "[4]; CATDS: 1.2141837427484699E-2", "value": 110, "unit": "nM"},
      {"measurement": "potency estimated from few doses", "setting": "[5]; CATDS: 2.8443328776369899E-2", "value": 20, "unit": "nM"},
      {"measurement": "potency estimated from few doses", "setting": "[6]; CATDS: 8.5191429755921595E-3", "value": 318, "unit": "nM"}
    ]},
    {"compound": "CN(c1ccc(NC(=O)Nc2cccc(Cl)c2)cc1)c1ccnc(N)n1.Cl", "note": "[GW830707A]", "values": [
      {"measurement": "potency estimated from few doses", "setting": "[1]; CATDS: 1.69612830125371E-2", "value": 90.3, "unit": "nM"},
      {"measurement": "potency estimated from few doses", "setting": "[7]; CATDS: 2.1264502158694101E-2", "value": 44.8, "unit": "nM"},
      {"measurement": "potency estimated from few doses", "setting": "[2]; CATDS: 1.08459098062964E-2", "value": 1270, "unit": "nM"},
      {"measurement": "potency estimated from few doses", "setting": "[8]; CATDS: 1.07398015427933E-2", "value": 1390, "unit": "nM"},
      {"measurement": "potency estimated from few doses", "setting": "[9]", "value": 3.28, "unit": "nM"},
      {"measurement": "potency estimated from few doses", "setting": "[10]; CATDS: 2.2534153996718501E-2", "value": 38.6, "unit": "nM"},
      {"measurement": "potency estimated from few doses", "setting": "[6]; CATDS: 2.3597692911318701E-2", "value": 34.5, "unit": "nM"}
    ]},
    {"compound": "Clc1cc(Cl)cc(Nc2ccnc(Nc3cc(Cl)cc(Cl)c3)n2)c1", "note": "[GSK175726A]", "values": [
      {"measurement": "potency estimated from few doses", "setting": "[1]; CATDS: 2.5998529843594201E-2", "value": 83.2, "unit": "nM"},
      {"measurement": "potency estimated from few doses", "setting": "[7]; CATDS: 3.0586231323348499E-2", "value": 64, "unit": "nM"},
      {"measurement": "potency estimated from few doses", "setting": "[8]; CATDS: 9.3443297736164402E-3", "value": 1060, "unit": "nM"},
      {"measurement": "potency estimated from few doses", "setting": "[3]; CATDS: 9.7207770515578794E-3", "value": 894, "unit": "nM"},
      {"measurement": "potency estimated from few doses", "setting": "[4]; CATDS: 8.5170276758985107E-3", "value": 1660, "unit": "nM"},
      {"measurement": "potency estimated from few doses", "setting": "[10]; CATDS: 2.4757216834404398E-2", "value": 90.3, "unit": "nM"},
      {"measurement": "potency estimated from few doses", "setting": "[6]; CATDS: 2.3154900781863899E-2", "value": 101, "unit": "nM"}
    ]},
    {"compound": "CCOC(=O)N1CCC(n2cnc(-c3ccc(F)cc3)c2-c2ccnc(N)n2)CC1", "note": "[SB-219952]", "values": [
      {"measurement": "potency estimated from few doses", "setting": "[1]; CATDS: 8.9388068544210691E-3", "value": 1180, "unit": "nM"},
      {"measurement": "potency estimated from few doses", "setting": "[7]; CATDS: 1.0740036537242301E-2", "value": 726, "unit": "nM"},
      {"measurement": "potency estimated from few doses", "setting": "[11]; CATDS: 4.0230749785041403E-2", "value": 72.7, "unit": "nM"},
      {"measurement": "potency estimated from few doses", "setting": "[3]; CATDS: 1.0027639490301001E-2", "value": 861, "unit": "nM"},
      {"measurement": "potency estimated from few doses", "setting": "[4]; CATDS: 7.9232054284878294E-3", "value": 1760, "unit": "nM"},
      {"measurement": "potency estimated from few doses", "setting": "[10]; CATDS: 1.0314047860945599E-2", "value": 802, "unit": "nM"},
      {"measurement": "potency estimated from few doses", "setting": "[5]; CATDS: 8.4106356024223894E-3", "value": 1430, "unit": "nM"},
      {"measurement": "potency estimated from few doses", "setting": "[6]; CATDS: 1.05685479515238E-2", "value": 755, "unit": "nM"}
    ]},
    {"compound": "Cl.Nc1c(C(=O)c2cccc(C#CCN3CCCCC3)c2)cnn1-c1ccc(F)cc1", "note": "[RO1154461-001]", "values": [
      {"measurement": "potency estimated from few doses", "setting": "[1]; CATDS: 1.29854856136426E-2", "value": 806, "unit": "nM"},
      {"measurement": "potency estimated from few doses", "setting": "[7]; CATDS: 1.6105152878217399E-2", "value": 472, "unit": "nM"},
      {"measurement": "potency estimated from few doses", "setting": "[2]; CATDS: 1.07977981674066E-2", "value": 1430, "unit": "nM"},
      {"measurement": "potency estimated from few doses", "setting": "[8]; CATDS: 1.2359364494815299E-2", "value": 927, "unit": "nM"},
      {"measurement": "potency estimated from few doses", "setting": "[3]; CATDS: 1.35601917152245E-2", "value": 717, "unit": "nM"},
      {"measurement": "potency estimated from few doses", "setting": "[10]; CATDS: 1.30987485498882E-2", "value": 787, "unit": "nM"},
      {"measurement": "potency estimated from few doses", "setting": "[6]; CATDS: 1.4471532311659799E-2", "value": 608, "unit": "nM"}
    ]},
    {"compound": "O=C1N=C(NCCc2ccc(Cl)cc2)S/C1=C\\c1ccc2ncccc2c1", "note": "[RO4498479-000]", "values": [
      {"measurement": "potency estimated from few doses", "setting": "[1]; CATDS: 1.01576334348417E-2", "value": 536, "unit": "nM"},
      {"measurement": "potency estimated from few doses", "setting": "[12]", "value": 1320, "unit": "nM"},
      {"measurement": "potency estimated from few doses", "setting": "[7]; CATDS: 1.41311052368837E-2", "value": 277, "unit": "nM"},
      {"measurement": "potency estimated from few doses", "setting": "[2]; CATDS: 7.8006037154547897E-3", "value": 1100, "unit": "nM"},
      {"measurement": "potency estimated from few doses", "setting": "[3]; CATDS: 1.2314432114231401E-2", "value": 357, "unit": "nM"},
      {"measurement": "potency estimated from few doses", "setting": "[4]; CATDS: 7.9720572811278097E-3", "value": 1020, "unit": "nM"},
      {"measurement": "potency estimated from few doses", "setting": "[10]; CATDS: 1.16822109686501E-2", "value": 396, "unit": "nM"},
      {"measurement": "potency estimated from few doses", "setting": "[5]; CATDS: 8.2720873677068606E-3", "value": 913, "unit": "nM"},
      {"measurement": "potency estimated from few doses", "setting": "[6]; CATDS: 1.22768983688542E-2", "value": 359, "unit": "nM"}
    ]},
    {"compound": "Cc1ccc(Nc2ccnc(Nc3ccc4c(c3)CS(=O)(=O)C4)n2)cc1O.Cl", "note": "[GW579362A]", "values": [
      {"measurement": "potency estimated from few doses", "setting": "[1]; CATDS: 2.9223994432995299E-2", "value": 1330, "unit": "nM"},
      {"measurement": "potency estimated from few doses", "setting": "[11]; CATDS: 6.6652285634060698E-2", "value": 208, "unit": "nM"},
      {"measurement": "potency estimated from few doses", "setting": "[3]; CATDS: 3.01604654859133E-2", "value": 1200, "unit": "nM"},
      {"measurement": "potency estimated from few doses", "setting": "[5]; CATDS: 3.7183394564858599E-2", "value": 681, "unit": "nM"}
    ]},
    {"compound": "CN(c1ccc(NC(=O)N2CCN(CCCN3CCOCC3)CC2)cc1)c1ccnc(Nc2ccc(CS(C)(=O)=O)cc2)n1.Cl", "note": "[GW830899A]", "values": [
      {"measurement": "potency estimated from few doses", "setting": "[1]; CATDS: 2.13093198764688E-2", "value": 1300, "unit": "nM"},
      {"measurement": "potency estimated from few doses", "setting": "[13]", "value": 552, "unit": "nM"},
      {"measurement": "potency estimated from few doses", "setting": "[5]; CATDS: 2.3659630965279298E-2", "value": 1010, "unit": "nM"}
    ]}
  ]
}
